From PubChem BioAssay
The list is not random: actives were taken first. Their share in the collection is about 2.6%.
Cruzain noTriton: blocks cruzain activity in detergent-free assay | P25779 | purified cruzain, Z-FR-AMC fluorescence, no detergent | Potency, µM, inactives show max response, negative = inhibition, hits mostly inhibitors | actives 2.3% (n = 200,000) | AID 1476;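 further: plate controls were enzyme without inhibitor for no effect and buffer without enzyme for full effect; nearly all actives have a fitted effect of over 40% in size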
Target sequence (P25779 123-467 limits assumed): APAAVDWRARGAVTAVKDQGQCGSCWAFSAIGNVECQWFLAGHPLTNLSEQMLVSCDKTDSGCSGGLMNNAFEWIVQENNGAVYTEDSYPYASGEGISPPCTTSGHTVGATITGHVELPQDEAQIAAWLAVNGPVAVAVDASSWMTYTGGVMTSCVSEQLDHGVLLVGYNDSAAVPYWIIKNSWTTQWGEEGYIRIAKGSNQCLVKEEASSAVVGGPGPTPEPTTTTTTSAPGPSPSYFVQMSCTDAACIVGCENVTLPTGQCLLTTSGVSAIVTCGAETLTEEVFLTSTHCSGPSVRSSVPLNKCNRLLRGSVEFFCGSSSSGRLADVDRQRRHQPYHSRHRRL
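Purified cruzain at 1.5 nM, pre-incubated 15 min with compound at room temperature in 100 mM sodium acetate pH 5.5, 5 mM DTT, 0.00005% Triton X-100. Reaction started with 2 uM Z-FR-AMC; AMC fluorescence increase over 60 s gives rate.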
Cruzain Triton: cruzain (T. cruzi) inhibition with detergent; purified cruzain, Z-FR-AMC fluorescence, 0.01% Triton; actives 0.43% (n = 200,000); Potency, µM, for inactives: max response, negative = inhibition, most hits filed as inhibitors; P25779;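 further: plate controls were neutral wells for no effect and buffer without enzyme for full effect; nearly all actives have a fitted effect of over 40% in size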
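In this qHTS format, compounds are incubated with 1.5 nM cruzain for 15 min at room temperature before 2 uM Z-FR-AMC is added. Release of AMC is followed at 360/450 nm, and progress is taken as the 60 s fluorescence difference.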
The depositor's hits bear a star; u = inconclusive. The call rests on the fitted dose curve; in most records, active means well fitted curve in the direction sought with a large enough effect; inconclusive means small, poorly fitted or top-dose-only effect, or another doubt; inactive means no such curve, though single readings can be large; an effect the other way counts as inactive or inconclusive. Potency means the concentration at half of the fitted maximal effect.

SMILES	Cruzain noTriton	Cruzain Triton
O=C(CSC1=Nc2ccccc2N=C(c2ccc(F)cc2)C1)Nc1ccc(Cl)cc1	-7%	-1%
Cc1ccc(CCNC(=O)CCSCc2ccc(Cl)cc2)cc1	0%	1%
CCc1ccccc1N1C(=O)N(Cc2ccc(C#N)cc2)c2ccccc2S1(=O)=O	1%	-2%
Cc1cc(NC(=O)CSc2nc3c(sc4ccccc43)c(=O)n2CCc2ccccc2)n[nH]1	7.9µM*	8%
CCC(=O)N1CCc2cc(Br)cc(S(=O)(=O)NCCc3ccc(OC)c(OC)c3)c21	3%	-2%
C1CCC(C(C[C@@H]2CCCCN2)C2CCCCC2)CC1	-7%	0%
CCOC(=O)C1=C(N)n2c(s/c(=C\c3ccco3)c2=O)=C(C(=O)OCC)C1c1ccco1 (stereo not drawn)	7.9µM*	-6%
CNc1oc(-c2ccccc2)nc1C#N	30%	-9%
CC(C)c1ccc(NC(=O)c2cc(S(=O)(=O)NC3CCCCC3)ccc2F)cc1	3%	-1%
COc1ccc(C(=O)Nc2ccc(-c3cc4ccccc4oc3=O)c(C)c2)cc1Br	25µM*	-20%
COc1ccc(OC)c(Nc2nc(-c3sc(N)nc3C)cs2)c1	25µM*	u
CC(C)C[C@H](N)c1nnc(SCc2ccc(Cl)cc2Cl)o1	1%	-2%
O=C(NCc1ccco1)c1ccc2c(c1)N(Cc1ccccc1)C(=O)c1ccccc1S2(=O)=O	-13%	-2%
C=CCN=C1NN=C(c2cc(C)n(CC=C)c2C)CS1	25µM*	-8%
CS(=O)(=O)c1ccc2nc(NC(=O)c3cccc(NS(=O)(=O)c4ccc(F)c(F)c4)c3)sc2c1	-29%	-7%
COc1cccc(NC(=O)/C(C#N)=C/c2ccc(-c3ccc(C)cc3)o2)c1	u	-6%
Cc1ccc(C)c(CN2C(=O)c3ccccc3S(=O)c3ccc(C(=O)NCCc4ccc(Cl)cc4)cc32)c1 (stereo not drawn)	6.3µM*	0%
O=S(=O)(O)/C(=C\c1ccccc1)c1ccccc1 (tested in a mixture with another compound)	-2%	3%
O=C(OCC1CCCO1)c1ccc2c(c1)N(Cc1ccccc1Cl)C(=O)c1ccccc1S2(=O)=O (stereo not drawn)	-29%	1%
COc1cccc(C(=O)c2cn(CC(=O)Nc3ccc4c(c3)OCCO4)c3nc(C)ccc3c2=O)c1	-4%	-6%
COC(=O)C(Cc1ccccc1)NC(=O)C(N)CC(=O)O (stereo not drawn)	-7%	3%
Cc1nn2cc(-c3ccc(Cl)cc3)nc2s1	u	5%
CC(C)(C)C(=O)NC(=S)Nc1cc(C(F)(F)F)ccc1N1CCOCC1	-1%	-12%
CS(=O)(=O)Nc1cccc(-c2nccc(-n3ccnc3)n2)c1	3%	6%
CCOC(=O)CSc1nc2c(c(-c3ccc(C)o3)c1C#N)CCCC2	23%	-11%
SMILES	Cruzain noTriton	Cruzain Triton
CSc1ccc(NC(=O)C2CCN(c3ncccn3)CC2)cc1	1%	4%
Cc1ccc(C(=O)c2sc(Nc3ccccc3)c(S(=O)(=O)c3ccccc3)c2N)c(C)c1	7.9µM*	-2%
Oc1ccc(Cl)cc1-c1cc(-c2ccccc2Cl)[nH]n1	u	-12%
CCCCCn1c(CNC(=O)c2ccc(F)cc2)nc2ccccc21	16%	-18%
COc1ccc2c(c1)CC/C(=C/c1ccco1)C2=O	20µM*	22µM*
Cc1cc(O)ccc1Nc1nc(-c2sc(N)nc2C)cs1	u	-20%
C/C(=N\NC(=O)CNC(=O)C(c1ccccc1)c1ccccc1)c1ccccc1	13µM*	5%
O=C(c1cc2ccccc2oc1=O)N1CCN(c2ccc(Cl)cc2)CC1	8%	-6%
Cc1cccc(NC(=O)c2c(NC(=O)c3ccco3)sc3c2CCC(C(C)(C)C)C3)c1 (stereo not drawn)	-2%	-1%
COc1ccc(C(=N/O)/C(=N/O)c2ccc(OC)cc2)cc1	-5%	-3%
Cn1c(=O)c2c(SCC(=O)NCc3ccco3)nc(-c3ccccc3)nc2n(C)c1=O	2%	3%
CCc1ccccc1NC(=O)Cn1c(SCc2ccc(F)cc2)nc2ccncc21	-8%	-24%
CCCCc1ccc(-c2c(C#N)c(N)nc3c2CCCC3)s1	25µM*	5%
Clc1ccccc1-c1nc(Nc2ccccc2)nc2ccc(Br)cc12	25µM*	-1%
C/C(=N\Nc1cccc2ccccc12)c1c(O)n(Cc2ccccc2)c(=O)[nH]c1=O	10µM*	-5%
CCOC(=O)C1=C(CP(=O)(c2ccccc2)c2ccccc2)NC(=O)NC1c1ccc(OC)cc1 (stereo not drawn)	-1%	-3%
CCOC(=O)C1(C)C=C(Nc2ccc(OC)cc2)C(=O)N1c1ccc(OC)cc1 (stereo not drawn)	16µM*	6%
Cc1ccc(C)c(NC(=O)NCc2ccc(Cl)cc2)c1	-6%	0%
CS(=O)(=O)N1CCN(c2nc(-c3ccc(F)cc3)cs2)CC1	-1%	-2%
Cc1ccsc1/C=C(\C(=O)c1ccc(OC(C)C)cc1)c1nc2ccccc2o1	32µM*	-5%
CC1CCCN(CCC(=O)c2ccc(Br)cc2)C1 (stereo not drawn)	5µM*	u
CC(=O)c1cccc(NC(=O)CN2C(=O)c3ccccc3Sc3ncccc32)c1	-16%	-5%
COc1cc(C(=O)ON=C2C=C(C)C(=O)C(C)=C2)cc(OC)c1OC	u	3.5µM*
Cc1nn(C(=O)c2ccccc2)c(C)c1S(=O)(=O)N1CCOCC1	7%	1%
Cc1cc(C)cc(Nc2nc(-c3ccc(S(=O)(=O)N4CCCC4)cc3)cs2)c1	16µM*	-2%
SMILES	Cruzain noTriton	Cruzain Triton
O=C(COc1ccc(/C=N/NC(=O)c2cc3ccccc3o2)cc1Br)Nc1ccccc1	10µM*	25µM*
COc1ccc(C2CC(=O)N3CN(C4CCCCC4)CSC3=C2C#N)cc1 (stereo not drawn)	12%	20µM*
C[C@@](N)(C(=O)O)c1cccc(CC(=O)O)c1	4%	0%
O=C(O)[C@H]1CC=CC[C@@H]1C(=O)Nc1cccc(O)c1	u	13%
NCCNc1ncnc2ccc(Cl)cc12	0%	-2%
CCOC(=O)c1c(-c2ccc(C)o2)csc1NC(=S)NC(=O)c1ccccc1Br	32µM*	-3%
Cc1ccc(N2C(=O)CSC23C(=O)N(CC(=O)NCc2ccccc2)c2ccccc23)cc1 (stereo not drawn)	7%	4%
Cc1ccc2[nH]c(=O)c(CN(Cc3ccc4c(c3)OCO4)Cc3nnnn3Cc3ccco3)cc2c1	-8%	-3%
COc1ccccc1OCCn1c(-c2ccc(Br)cc2)nc2ccccc2c1=O	-3%	-1%
CCCC(=O)Nc1ccc(OC[C@@H](O)CNC(C)C)c(C(C)=O)c1	-2%	-1%
COc1ccc(CC(=O)Nc2nnc(-c3cccc([N+](=O)[O-])c3)s2)cc1	u	0%
COc1ccccc1N1CCN(Cc2ccc(O)c3ncccc23)CC1	19%	0%
Cc1ccc(NC(=S)N(Cc2cccs2)Cc2cc3cccc(C)c3[nH]c2=O)cc1	16µM*	-3%
CCOC(=O)C1(C)C=C(Nc2ccc(O)cc2)C(=O)N1c1ccc(O)cc1 (stereo not drawn)	-9%	-7%
